PubChem BioAssay (Tox21)
Where “and” joins values, the source holds several entries; their conditions need not be identical. Equal entries are not always repeated. Inconclusive results are not listed. The source holds several records for some structures; these can differ, active in one and inactive in another. Calls of active or inactive are those of the source. The call rests on the fitted dose curve; in most records, active means well fitted inhibition curve with a large enough effect in the repeat runs; inconclusive means weak or mixed curves; inactive means flat fitted curve, though single readings scatter.

Target: Luciferin 4-monooxygenase (Photinus pyralis) (UniProt P08659)
Sequence (P08659 whole entry, looked up): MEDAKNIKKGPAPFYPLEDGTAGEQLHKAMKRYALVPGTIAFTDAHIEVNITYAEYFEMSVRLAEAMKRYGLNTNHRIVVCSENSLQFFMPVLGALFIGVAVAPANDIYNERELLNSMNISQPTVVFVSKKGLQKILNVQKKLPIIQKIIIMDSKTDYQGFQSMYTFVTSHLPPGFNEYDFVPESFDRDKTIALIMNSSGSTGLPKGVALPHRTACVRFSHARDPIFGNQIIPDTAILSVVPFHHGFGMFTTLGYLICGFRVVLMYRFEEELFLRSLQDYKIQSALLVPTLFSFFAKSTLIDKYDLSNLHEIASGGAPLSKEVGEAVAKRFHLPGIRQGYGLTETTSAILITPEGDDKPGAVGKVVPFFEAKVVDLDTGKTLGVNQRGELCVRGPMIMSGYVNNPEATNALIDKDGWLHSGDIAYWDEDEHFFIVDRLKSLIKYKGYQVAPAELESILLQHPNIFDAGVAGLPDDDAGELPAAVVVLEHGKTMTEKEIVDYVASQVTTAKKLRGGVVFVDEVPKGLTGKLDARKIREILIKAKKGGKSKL
Assay: qHTS assay to identify small molecule inhibitors of firefly luciferase (AID 1224835); further: nearly all actives have a fitted effect of over 25% in size
Details: purified P. pyralis luciferase, luminescence inhibition; series mostly up to 115 µM; activity change, negative = inhibition: at the top concentration
Description: U.S. Tox21 Program National Center for Advancing Translational Sciences [NCATS] NIH Chemical Genomics Center [NCGC] U.S. Environmental Protection Agency [EPA] National Institutes of Environmental Health Sciences [NIEHS] National Toxicology Program [NTP] U.S. Food and Drug Administration [FDA] Tox21 Assay Overview: Firefly (Photinus pyralis) luciferase is one of the most commonly used transcriptional reporters. Firefly luciferase reporter-gene assays are generally considered one of the most sensitive assay types (Wood, 1995; Wood, 1998). However, it was initially observed, in 1991, by Thompson et al., that compounds that resemble the substrates of firefly luciferase (FLuc) can act as competitive inhibitors of the enzyme, and that these compounds, upon interaction with luciferase in the cell, can actually stabilize the protein and increase its half-life. Previous profiling work by other groups to determine the prevalence of compounds that affect FLuc enzymatic activity (PubChem AID 411) identified that ~3% of the MLSMR library (then at ~72K) inhibited FLuc. […] Thus the Tox21 10K library is profiled for activity against FLuc using a biochemical assay of purified FLuc and KM concentrations of FLuc substrates (D-luciferin and ATP).
These assay plates were then treated with 23nL of compound or DMSO using a Kalypsys pin tool, which allows for delivery of a 6-point interplate titration of each compound to the assay plate (quantitative HTS.) 1 uL of firefly luciferase mix (containing 50 mM Tris acetate, pH 7.6, 0.04 uM P. pyralis luciferase, 0.01% Tween, 0.05% BSA and dH2O) was then delivered by FRD to each well. Luciferase activity was then measured using a ViewLux CCD imager.
On the % scale 0 is the no-effect control and ±100 the full control effect.

Row | Structure (SMILES) | activity change, negative = inhibition | Potency
1 | CCCNC(C)C(=O)Nc1ccccc1C (stereo not given) | 2.3% [at 52.9 µM] (inactive) | –
2 | OCC(CO)N[C@H]1C[C@](O)(CO)[C@@H](O)[C@H](O)[C@H]1O | -2.27% [at 52.9 µM] (inactive) | –
3 | CC(=O)C1=C(C)[C@@H]2C[C@@]3(C1)[C@H](C)CC[C@H]3C2(C)C | – | inactive
4 | CCCCCCCCCCCCc1ccccc1O | – | inactive
5 | Nc1ccc(O)cc1 | – | 65.7 µM (active) and inactive
6 | c1ccc2c(c1)-c1cccc3c1c-2cc1ccccc13 | – | 7.1 µM (active)
7 | [Cl][In]([Cl])[Cl] | – | 36.6 µM (active) and 39.9 µM (active)
8 | Clc1ccc2c(c1)C(N1CCNCC1)=Nc1ccccc1O2 | – | inactive
9 | COC(=O)[C@H]1[C@H]2C[C@@H]3c4[nH]c5cc(OC)ccc5c4CCN3C[C@H]2C[C@@H](OC(=O)c2cc(OC)c(OC)c(OC)c2)[C@@H]1OC | – | inactive
10 | CCCCCC(=O)O[C@]1(C(C)=O)CC[C@H]2[C@@H]3CCC4=CC(=O)CC[C@]4(C)[C@H]3CC[C@@]21C | – | inactive
11 | CC(=O)N[C@@H](CS)C(=O)O | – | inactive
12 | Cc1occc(=O)c1OC(=O)C(C)C | -0.264% (inactive) | –
13 | Cc1cc(Cc2cc(C)cc(C(C)(C)C)c2O)c(O)c(C(C)(C)C)c1 | – | inactive
14 | CCCCC/C=C/CC1CC(=O)OC1=O (stereo not given) | 4.01% (inactive) | –
15 | CC(=O)OCC1=C(C(=O)O)N2C(=O)[C@@H](NC(=O)Cc3cccs3)[C@H]2SC1 | 4.46% [at 52.9 µM] (inactive) | –
16 | CCOc1ccc2c(c1)C(C)=CC(C)(C)N2 | – | 56.1 µM (active) and 63.3 µM (active)
17 | NC(=Nc1ccccc1)Nc1ccccc1 | – | inactive
18 | c1ccc2cc3c(ccc4ccccc43)cc2c1 | – | 5.66 µM (active) and 8.94 µM (active)
19 | Cc1c(O)cccc1C(=O)N[C@@H](CSc1ccccc1)[C@H](O)CN1C[C@H]2CCCC[C@H]2C[C@H]1C(=O)NC(C)(C)C | – | inactive
20 | NC(Cc1ccc(Cl)cc1)C(=O)O (stereo not given) | 3.14% [at 0.435 µM] (inactive) | –

Row | Structure (SMILES) | activity change, negative = inhibition | Potency
21 | Nc1nc(=S)c2[nH]cnc2[nH]1 | – | inactive
22 | CNC1(C)C2CCC(C2)C1(C)C (stereo not given) | 0.0452% [at 52.9 µM] (inactive) | –
23 | Cc1cc(OCCOCC[N+](C)(C)Cc2ccccc2)ccc1C(C)(C)CC(C)(C)C | – | inactive
24 | OCCOCCN1CCN(C(c2ccccc2)c2ccc(Cl)cc2)CC1 (stereo not given) | – | inactive and 27.5 µM (active)
25 | CC(C)(c1ccccc1)c1ccc(Nc2ccc(C(C)(C)c3ccccc3)cc2)cc1 | 0.161% (inactive) | –
26 | O=C(O)c1cc(Cl)cc(Cl)c1 | 6.23% (inactive) | –
27 | CC(C)(C)c1ccccc1 | -0.781% (inactive) | –
28 | CC(C)(C)NCC(O)c1cc(O)cc(O)c1 (stereo not given) | -2.13% [at 52.9 µM] (inactive) | –
29 | Cc1cccc2n[nH]nc12 | – | inactive
30 | CO[Si](OC)(OC)c1ccccc1 | -1.4% (inactive) | –
31 | NC12CC3CC(CC(C3)C1)C2 | 1.89% [at 52.9 µM] (inactive) | –
32 | CC(=O)CC(C)=O | 2.96% (inactive) | –
33 | Oc1c(Cl)cc(Cl)cc1Sc1cc(Cl)cc(Cl)c1O | – | inactive
34 | CCN(CC)C(=O)Nc1ccc(OCC(O)CNC(C)(C)C)c(C(C)=O)c1 (stereo not given) | -1.23% [at 52.9 µM] (inactive) | –
35 | Nc1nc2ccccc2[nH]1 | – | inactive
36 | CCc1cc(C(C)(C)C)c(O)c(C(C)(C)C)c1 | – | inactive
37 | CCc1ccc(C(c2ccc(CC)cc2)C(Cl)Cl)cc1 | – | inactive
38 | NC(N)=NC(=O)Cc1c(Cl)cccc1Cl | -4.99% [at 52.9 µM] (inactive) | –
39 | C/C=C/c1ccc(OCC)c(O)c1 | – | 31.7 µM (active) and 35.6 µM (active)
40 | C#CC(C)(CC)OC(=O)c1ccccc1C(=O)O (stereo not given) | 5.23% [at 52.9 µM] (inactive) | –
